# Screens from PubChem.
# GLP-1R agonist = agonists of human GLP-1 receptor; HEK293 GLP-1R CRE-luciferase, luminescence, 4-6 h; cells express a hypersensitive GLP-1R form; Potency, µM (doses to about 45.6 µM), usual class: activators; 380,000 tested, 0.007% active; AID 624172
# Target sequence (P43220 whole entry, looked up): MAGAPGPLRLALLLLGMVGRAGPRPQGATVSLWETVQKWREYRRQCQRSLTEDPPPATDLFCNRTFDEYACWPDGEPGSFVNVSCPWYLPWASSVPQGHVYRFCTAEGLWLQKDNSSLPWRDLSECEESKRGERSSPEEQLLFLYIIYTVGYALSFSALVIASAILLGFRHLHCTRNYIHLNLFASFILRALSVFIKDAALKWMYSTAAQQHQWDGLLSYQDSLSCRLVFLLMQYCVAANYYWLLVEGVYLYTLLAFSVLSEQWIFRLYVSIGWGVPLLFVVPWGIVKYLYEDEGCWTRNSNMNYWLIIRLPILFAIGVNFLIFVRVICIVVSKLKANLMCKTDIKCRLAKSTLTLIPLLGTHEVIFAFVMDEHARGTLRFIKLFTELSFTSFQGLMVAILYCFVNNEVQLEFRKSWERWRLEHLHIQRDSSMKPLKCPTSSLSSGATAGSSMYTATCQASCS
# Integrin act MD = activates integrin-mediated alleviation for muscular dystrophy | Potency, µM (series often up to 38.3 µM), most hits filed as activators | alpha7betagal myoblasts, beta-gal FDG fluorescence, 48 h | 350,000 tested, 0.064% active; further: nearly all actives have a fitted effect of over 60% in size
#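 Alpha7betagal+/- myoblasts (passage 13) were plated 16-24 hr, then exposed to compounds (1:260 dilution of DMSO stock) for 48 hours at 37C. After MPER lysis, β-galactosidase reporter activity was read as FDG fluorescence (ex 480/em 540) after 30 minutes.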
# GLP-1R inv ag = acts as inverse agonist at human GLP-1 receptor. P43220. HEK293 GLP-1R CRE-luciferase, luminescence, 24 h; GLP-1R form is constitutively active. Potency, µM (titrated, usually from 38.3 µM), actives largely listed as inhibitors. 410,000 tested, 1.6% active; further: nearly all actives have a fitted effect of over 55% in size
#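 qHTS in 1536-well format: reporter HEK293 cells expressing constitutive GLP-1R activity in DMEM + 10% Nu serum, 24 hr with compounds at 37 deg C, luminescence read after 12 min with detection reagent.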
# BRCA1 expr act = activators of BRCA1 expression; 380,000 tested, 1.1% active; Potency, µM (doses to about 46.1 µM), most hits filed as activators; AID 624202; MCF7-BRCA1-FFLuc reporter, luminescence, 48 h; response scale: scaled: vehicle 0%, 10 µM genistein 100%; further: nearly all actives have a fitted effect of over 80% in size
#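 Compounds are tested at multiple concentrations on MCF7 BRCA1-luciferase reporter cells seeded at 2000 per well; after 48 h, a single luminescence end-point is taken and curves fitted to the normalized data.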
# GLP1R cytotox = cytotoxicity in counter-screen for GLP-1R inverse agonists. HEK293 cAMP-luciferase reporter cells, luminescence, 24 h. Potency, µM (series often up to 38.3 µM), hits mostly inhibitors. 410,000 tested, 0.13% active. AID 624418;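 further: loss of luciferase light is scored as toxicity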
#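 Step one: seed cells (200 cells/uL, DMEM with 10% Nu serum, 1% pen-strep). Step two: 12-hour incubation at 37 deg C. Step three: pin 23 nL compound, incubate 24 hr. Step four: add luciferase reagent, read luminescence 12 min later.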
# A number is an active result; n = inactive; u = inconclusive; x = not tested or not shown. Compounds with a hit are over-represented: about 2.7% of the library has one in this group of screens. The call rests on the fitted dose curve; in most records, active means well fitted curve in the direction sought with a large enough effect; inconclusive means small, poorly fitted or top-dose-only effect, or another doubt; inactive means no such curve, though single readings can be large; an effect the other way counts as inactive or inconclusive.
SMILES,GLP-1R agonist,Integrin act MD,GLP-1R inv ag,BRCA1 expr act,GLP1R cytotox
N#Cc1nc(Cc2ccccc2)oc1N1CCCC1,n,n,n,n,n
COc1ccc(C(=O)/C=C/c2ccccc2)c(OC)c1,n,n,10µM,n,n
Nc1nnc(SCc2cn3cc(Cl)ccc3n2)s1,n,n,n,n,n
Cc1ccnc(NC(=O)Nc2cccc(F)c2)n1,n,u,n,1µM,n
CCC(Oc1ccc(F)cc1)C(=O)Nc1cc(-c2ccc(C)cc2)no1 (stereo not given),x,x,u,x,n
CCOc1ncccc1C(=O)OCC(=O)c1cc(C)n(Cc2ccco2)c1C,n,n,u,n,n
C(=C\c1nc(-c2cccnc2)no1)/c1ccccc1,n,n,n,2.82µM,n
CC1CCc2c(sc(NC(=O)c3cccs3)c2C(=O)O)C1 (stereo not given),n,n,n,n,n
COc1ccccc1N=c1oc2cc(O)ccc2cc1C(=O)NCC1CCCO1 (stereo not given),u,n,n,n,n
CCCOc1cc(C)c(Cl)cc1S(=O)(=O)N(CC)CC,n,n,2.5µM,n,n
Cc1ccc(CNC(=O)Nc2cccc(C)c2)cc1,n,n,n,8.9µM,n
O=C(NC(=S)NCCO)c1sc2ccccc2c1Cl,n,n,n,11µM,n
CCCCCc1ccc(-c2cn(Cc3ccc(C)cc3)nn2)cc1,n,n,n,n,n
CCCCN(CCCC)CCNC(=O)c1cn(C)c2ccc(S(=O)(=O)N(C)C3CCCCC3)cc2c1=O,n,10µM,n,n,n
Cc1ccc(/C(N)=N/OC(=O)/C=C/c2ccccc2)cc1,n,n,n,n,n
O=C(c1cnn(-c2ccccc2)c1)c1cc(F)ccc1O,n,n,n,10µM,n
Cn1cccc1/C=N\NC(=O)C1COc2ccc(C(C)(C)C)cc2O1 (stereo not given),n,u,10µM,n,n
COc1ccc(N2CC(NC(=O)c3ccc(Br)o3)CC2=O)cc1 (stereo not given),x,x,n,x,n
CC(C)CCn1c(=O)c2ccccc2c2ccccc2c1=O,n,n,10µM,n,n
COc1ccccc1-c1nnc(NC(=O)CSc2nncn2C)s1,n,n,n,10µM,n
COc1cc(NC(=O)C2CCCCC2)c(OC)cc1NC(=O)CN1CCCCC1,n,n,2.51µM,n,u
COC(C(=O)C(O)C(C)O)C1Cc2cc3cc(OC4CC(OC5CC(O)C(O)C(C)O5)C(O)C(C)O4)c(C)c(O)c3c(O)c2C(=O)C1OC1CC(OC2CC(OC3CC(C)(O)C(O)C(C)O3)C(O)C(C)O2)C(O)C(C)O1 (stereo not given),x,x,x,n,x
Cc1ccc(C(=O)CC(=O)c2ccccc2)cc1,n,u,n,5µM,n
CC(=NNC(=S)N1CC2CCC(CC2)C1)c1ccccn1,n,n,u,n,6.3µM
COc1ccc(OC)c(S(=O)(=O)N2CCC(C(=O)Nc3cccc(C(F)(F)F)c3)CC2)c1,n,n,10µM,n,u
SMILES,GLP-1R agonist,Integrin act MD,GLP-1R inv ag,BRCA1 expr act,GLP1R cytotox
CCN(CC)c1ccc(NC(=O)c2cccc(C)c2OC)c(C)c1,n,n,u,4.5µM,n
COc1cccc(CN(C)C(=O)c2cc(-c3cccs3)nc3ccccc23)c1,n,n,6.3µM,n,u
COc1cc(/C=N/N=C2/NC(=O)C(CC(=O)O)S2)ccc1OCc1cccc(Cl)c1 (stereo not given),n,n,n,11µM,n
Cc1ccc(NC(=O)CCc2ccccc2)cc1C,n,n,u,12.6µM,n
CCc1ccc(NC(=O)CCc2c(C)nn(-c3ccc(N4CCCCC4)nn3)c2C)cc1,n,n,u,u,n
COc1ccc(-c2[nH]c(-c3ccc4c(c3)OCO4)nc2-c2ccccc2)cc1,n,n,1.8µM,n,u
CCc1ccc(C(C)NC(=O)C2(C)CC2(Br)Br)cc1 (stereo not given),n,n,10µM,n,n
COc1ccc(C(=O)Nc2nnc(SCc3cc(=O)c4cc(C)ccc4[nH]3)s2)cc1OC,x,x,n,x,n
CC(C)(C)NCC(=O)N/N=C/c1ccc(OCc2ccccc2)cc1,n,n,u,10µM,n
O=c1c2sc3ccccc3c2n(Cc2cccc(Cl)c2)c(=O)n1Cc1ccc(F)cc1,x,x,n,x,n
CCOc1ccccc1CNS(=O)(=O)c1ccc2[nH]c(=O)ccc2c1,n,x,n,n,n
C=C(C)CNC(=S)N/N=C/C1=CCC2CC1C2(C)C (stereo not given),n,n,5µM,n,u
CCc1ccn2cc(-c3cc(-c4ccccc4)no3)nc2c1,n,n,n,n,n
NNC(=O)c1[nH]c2ccc(Br)cc2c1-c1ccccc1,n,u,u,n,n
CC1(c2nnc(-c3cccc(Cl)c3)o2)CC(c2ccc(F)cc2)=NO1 (stereo not given),n,n,n,11.2µM,n
Cc1ccccc1OCc1nnc(SCc2cc(=O)c3ccc(C)c(C)c3[nH]2)n1C,x,x,n,x,n
O=C(NCCN1CCOCC1)c1cc(-c2ccccc2)nc2ccccc12,n,n,n,n,n
COc1ccccc1CNC(=O)C1CCCN(c2nc3ccccc3n3cccc23)C1 (stereo not given),x,x,u,x,n
CN(C)c1nc(N)nc(-c2cccnc2)n1,n,n,n,n,n
Cc1cc(C)c(S(C)(=O)=O)c(Oc2ccc(C(C)(C)C)cc2)n1,n,n,11µM,n,n
N/C(=N\OC(=O)/C=C/c1ccccc1Cl)c1ccccn1,n,n,u,n,n
Cc1cc(Br)ccc1OCC(=O)N1CCCCCC1,n,n,u,n,n
O=C(N/N=C/c1ccc(F)cc1)c1ccc(Br)cc1,n,n,n,n,n
COc1ccccc1CCNC(=O)c1ccc2c(c1)c(C)c(C)n2C,x,x,u,x,n
Cc1ccc(C(=O)OCc2nc3ccsc3c(=O)[nH]2)o1,n,n,n,n,n
SMILES,GLP-1R agonist,Integrin act MD,GLP-1R inv ag,BRCA1 expr act,GLP1R cytotox
O=S(=O)(c1cccs1)N1CCN(CC(O)COC2CCCc3ccccc32)CC1 (stereo not given),n,n,u,n,n
CCCCCCn1c(=O)n2n(c1=O)C[C@]1(OC(=O)NC3CCCC3)CN(S(=O)(=O)c3ccc(C)cc3)C[C@]1(O)C2,n,n,u,n,n
CCN(Cc1ccccc1)CC(O)COC(c1ccc(OC)cc1)c1ccc(OC)cc1 (stereo not given),n,n,10µM,n,u
COc1ccc(CC2(CO)CCN(Cc3cc4ccccc4o3)CC2)cc1,n,n,10µM,n,n
Cc1cccc(-c2nc3cc([N+](=O)[O-])ccc3o2)c1,n,n,n,2.5µM,n
S=C(NCCc1ccccc1)Nc1ccccn1,n,n,u,10µM,n
O=C(c1ccccc1)N1CCC(c2nc3ccccc3o2)CC1,x,x,n,x,n
Cc1ccc(Cl)cc1N1CCN(C(=O)C2CCCN(Cc3nc(-c4cccc(Cl)c4)oc3C)C2)CC1 (stereo not given),x,x,3.98µM,x,n
